Data published in PubChem BioAssay AID485313 (National Center for Advancing Translational Sciences (NCATS), 2010).
Hit rate of the full screen: of about 320,000 compounds, about 7,600 (2.4%) were called active. Inconclusive results (about 3%) are left out. The entries come from a sample that favours actives as a whole. Unmarked numbers belong to inactive results. Calls come from the whole dose curve; as a rule, active = well fitted activation curve with a large enough effect; inconclusive = small, poorly fitted or top-dose-only effect; inactive = no such curve, though single readings can be large or run the other way.

assay: qHTS Assay for NPC1 Promoter Activators; conditions: Huh7 NPC1 promoter luciferase reporter, 24 h; series mostly up to 9.22 µM; activation: at the top concentration; note: nearly all actives have a fitted effect of over 60% in size;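 for activation: reporter is driven by a mutant NPC1 promoter; % of control where 0% means no effect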
How it was run: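 Quantitative HTS used a cell-based reporter: Huh7 cells stably bearing the NPC1 promoter upstream of luciferase were treated with compounds for 24 h, and promoter activation was read as luminescence.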
Potency is the fitted concentration of half-maximal effect.

**Q.** With `COc1ccc2c(C)cc(SCC(=O)NCC3CCCO3)nc2c1` (centres undefined) as the compound, how does the “activation” value read?
**A.** -1.53%

**Q.** With `CCOC(=O)c1c(CNCc2ccccc2F)c2sc(C)cc2n1C` as the compound, how does the “activation” value read?
**A.** -3.34%

**Q.** For `O=c1ccc2c(-c3ccccc3S(=O)(=O)O)c3ccc(O)c(O)c3oc-2c1O`, which “activation” value is on record?
**A.** -7.8%

**Q.** Which “activation” value does the source give for `CCN1CCN(C(=O)N[C@@H](C(=O)N[C@@H]2C(=O)N3C(C(=O)O)=C(CSc4nnnn4C)CS[C@H]23)c2ccc(O)cc2)C(=O)C1=O` here?
**A.** -2.2%

**Q.** With `C=CCc1c(C)nc2cc(-c3ccccc3)[nH]n2c1=O` as the compound, how does the Potency read?
**A.** 1780 nM (active)

**Q.** For `O=C(CN1C(=O)NC2(CCOc3ccccc32)C1=O)NCc1ccc(F)cc1` (centres undefined), which “activation” value is on record?
**A.** 0.0943%

**Q.** For `COc1ccc(OC)c(/C=C/C(=O)c2ccc3c(c2)OCO3)c1`, which “activation” value is on record?
**A.** 18.9%

**Q.** Which “activation” value does the source give for `Cc1ccc(S(=O)(=O)N(NC2=NS(=O)(=O)c3ccccc32)C(=O)c2ccccc2)cc1` here?
**A.** -4.49%

**Q.** Which “activation” value does the source give for `O=C(COC(=O)c1ccc2ncsc2c1)Nc1ccc(Cl)cc1` here?
**A.** 1.42% [at 1.84 µM]

**Q.** With `Cc1nc(-c2ccc(NC(=O)c3cccs3)cc2)cs1` as the compound, how does the Potency read?
**A.** 355 nM (active)

**Q.** Which “activation” value does the source give for `CCc1c(C)nc2cc(C)[nH]n2c1=O` here?
**A.** -0.523%

**Q.** Which “activation” value does the source give for `O=C(Nc1ccc(NC(=O)c2ccco2)c(Cl)c1)c1cccc([N+](=O)[O-])c1` here?
**A.** -1.78%

**Q.** For `O=C(NNC(=O)c1cccc(S(=O)(=O)Nc2ccc(Cl)cc2)c1)c1ccc(=O)[nH]c1`, which “activation” value is on record?
**A.** -1.95%

**Q.** Which “activation” value does the source give for `COc1cc(C(=O)NNC(=O)CN2C(=O)NC3(CCCC3)C2=O)cc(OC)c1OC` here?
**A.** 0.54%

**Q.** With `CCOC(=O)C1CCCN(C(=O)c2ccc(C)c(S(=O)(=O)N3CCCCC3)c2)C1` (centres undefined) as the compound, how does the “activation” value read?
**A.** -1.93%

**Q.** With `COc1ccccc1-c1cc(C(=O)N2CCCCC2)no1` as the compound, how does the Potency read?
**A.** 3550 nM (active)

**Q.** Which “activation” value does the source give for `COC(=O)c1cc(Oc2ccc(S(=O)(=O)N3CCOCC3)cc2[N+](=O)[O-])cc(C(=O)OC)c1` here?
**A.** -0.0668%

**Q.** For `C=CCn1c(SCC(=O)NC(=O)Cc2ccccc2)nc2ccccc2c1=O`, which “activation” value is on record?
**A.** 0.344%

**Q.** For `O=C(c1cc(-c2ccc(O)cc2)on1)N1CCOCC1`, which Potency is on record?
**A.** 891 nM (active)

**Q.** With `COc1cc2c(cc1OC)/C(=C/C(=O)c1ccc(NC(C)=O)cc1)NCC2` as the compound, how does the “activation” value read?
**A.** 10%

**Q.** For `Cc1cccc(NC(=O)c2cccc(C(=O)Nc3cccc(C)c3C)n2)c1C`, which “activation” value is on record?
**A.** -3.28%

**Q.** For `Cc1[nH]n(C)c(=O)c1C(=O)c1c(-c2c(Cl)cccc2Cl)noc1C`, which “activation” value is on record?
**A.** 10.9%

**Q.** For `CN1CCN(S(=O)(=O)c2ccc(N3CCN(c4ccccc4O)CC3)c([N+](=O)[O-])c2)CC1`, which “activation” value is on record?
**A.** 6.04%

**Q.** With `O=C(Nc1ccccc1)c1ccc(NC(=O)c2cccs2)cc1` as the compound, how does the “activation” value read?
**A.** -1.5%

**Q.** Which “activation” value does the source give for `CC(=O)c1cccc(NC(=O)C2COc3ccccc3O2)c1` (centres undefined) here?
**A.** 17.1%

**Q.** With `O=C(NCC(=O)N1CCCCCCC1)c1ccccc1Cl` as the compound, how does the “activation” value read?
**A.** 0.782%

**Q.** With `CCc1c(C)nc2cc(-c3cccs3)[nH]n2c1=O` as the compound, how does the “activation” value read?
**A.** 11%

**Q.** Which “activation” value does the source give for `CN(CC(=O)Nc1c(Cl)cccc1Cl)C(=O)CC1OC(=O)c2ccccc21` (centres undefined) here?
**A.** -3.28%

**Q.** With `O=C(Nc1ccc(C(=O)N2CCCCC2)cc1)c1cccc([N+](=O)[O-])c1` as the compound, how does the “activation” value read?
**A.** -2.79%

**Q.** For `O=C(Nc1ccc(C2CC2(Cl)Cl)cc1)c1cccc([N+](=O)[O-])c1` (centres undefined), which Potency is on record?
**A.** 2000 nM (active)

**Q.** Which “activation” value does the source give for `COc1ccccc1C(CNC(=O)c1ccc(C)c(S(=O)(=O)N2CCCCC2)c1)N(C)C` (centres undefined) here?
**A.** -3.67%

**Q.** With `O=C(NCC#CCSc1nnc(-c2cccc3ccccc23)o1)c1cccs1` as the compound, how does the “activation” value read?
**A.** 1.24%

**Q.** Which “activation” value does the source give for `O=C(OCC(=O)N1CCCCCC1)c1cnc(Cl)c(Cl)c1` here?
**A.** 0.217%

**Q.** Which “activation” value does the source give for `O=C(CCCc1ccccc1)NCc1ccccc1` here?
**A.** -0.137%

**Q.** With `COc1ccc(OCc2cc(C(=O)N3CCCC3)no2)c2ccccc12` as the compound, how does the Potency read?
**A.** 3160 nM (active)

**Q.** With `O=C(CCNS(=O)(=O)c1ccccc1)NCCSc1ccc(Br)cc1` as the compound, how does the “activation” value read?
**A.** 0.759%

**Q.** For `CCN(CC)c1ccc(NC(=O)CN2C(=O)NC3(CCc4ccccc43)C2=O)cc1` (centres undefined), which “activation” value is on record?
**A.** -1.09%

**Q.** For `CN(C)C(=O)c1ccc(NC(=O)COC(=O)c2cc3c(s2)CCCCC3)cc1`, which “activation” value is on record?
**A.** -5.23%

**Q.** For `COc1ccc(-c2nnc(SC(C)C(=O)NC3CC3)o2)cc1` (centres undefined), which “activation” value is on record?
**A.** -0.432%

**Q.** With `O=C(Nc1ncc([N+](=O)[O-])s1)C1COc2ccccc2O1` (centres undefined) as the compound, how does the Potency read?
**A.** 3550 nM (active)

**Q.** Which “activation” value does the source give for `CCC(=O)c1cn(CCOc2ccccc2OC)c2ccccc12` here?
**A.** -3.84%

**Q.** With `CCC(C)NC(=O)CCCc1ccccc1` (centres undefined) as the compound, how does the “activation” value read?
**A.** 14.6%

**Q.** For `COc1cc2ccccc2cc1C(=O)Nc1nc(C)c(C(C)=O)s1`, which Potency is on record?
**A.** 3980 nM (active)

**Q.** With `Cc1cc(/C=C(/C#N)C(=O)Nc2ccc(Cl)cc2)c(C)n1-c1cccnc1` as the compound, how does the “activation” value read?
**A.** 11.6%

**Q.** For `Cc1ccccc1Nc1nc(N)nc(CSc2nnc3ccccn23)n1`, which “activation” value is on record?
**A.** 14.3%

**Q.** Which “activation” value does the source give for `O=C(CCNC(=O)c1ccc([N+](=O)[O-])cc1)NC1CCCCC1` here?
**A.** -0.237%

**Q.** With `C=CCN1CCN(C(=O)CCCc2ccccc2)CC1` as the compound, how does the Potency read?
**A.** 316 nM (active)

**Q.** For `O=C(Nc1cccnc1Cl)c1cc(-c2cccc(Cl)c2)on1`, which “activation” value is on record?
**A.** -0.809%

**Q.** For `O=C(CSc1nc2ccc([N+](=O)[O-])cc2[nH]1)c1ccc(Cl)cc1`, which “activation” value is on record?
**A.** 4.6%

**Q.** For `Cc1ccc(C(CC(=O)O)NC(=O)c2ccc(S(=O)(=O)N3CCCC3)cc2)cc1` (centres undefined), which “activation” value is on record?
**A.** -3.14%

**Q.** For `C=C(C)C(=O)Nc1cccc(C2=NOC3(C2)C[C@H](C(N)=O)N(C(=O)C(c2ccccc2)c2ccccc2)C3)c1` (some centres undefined), which “activation” value is on record?
**A.** -5.61%

**Q.** For `Cc1cccc(NC(=O)c2cccnc2Cl)n1`, which “activation” value is on record?
**A.** -1.84%

**Q.** For `CC(C)(C)c1ccc(/C=C/C(=O)Nc2ncccn2)cc1`, which Potency is on record?
**A.** 3980 nM (active)

**Q.** Which Potency does the source give for `O=C(c1cc(-c2cccs2)on1)N1CCCCC1` here?
**A.** 1000 nM (active)

**Q.** For `Cc1ccnc(-n2sc3ccccc3c2=O)n1`, which “activation” value is on record?
**A.** 0.72%

**Q.** For `c1ccc(CSc2nnc(-c3ccco3)n2Cc2ccccc2)cc1`, which Potency is on record?
**A.** 2820 nM (active)

**Q.** Which Potency does the source give for `CN(C)c1ccnc2sc(C(=O)c3ccccc3)c(N)c12` here?
**A.** 2510 nM (active)

**Q.** Which “activation” value does the source give for `COc1ccc(-c2noc(CN(C)S(=O)(=O)c3ccc(C)cc3)n2)cc1` here?
**A.** 16.4%

**Q.** Which “activation” value does the source give for `CCC(=O)N(CCc1ccccc1)Cc1cc2cc(C)ccc2[nH]c1=O` here?
**A.** 0.36%

**Q.** For `O=C(Nc1nnc(SCc2ccc(Cl)cc2Cl)s1)C1COc2ccccc2O1` (centres undefined), which “activation” value is on record?
**A.** 0.802%

**Q.** Which Potency does the source give for `CC1CN/C(=C\C(=O)c2ccc(Br)cc2)C(=O)N1` (centres undefined) here?
**A.** 891 nM (active)

**Q.** Which “activation” value does the source give for `COc1ccc(C(=O)N2CCN(c3ccc(C(C)=O)cc3F)CC2)cc1S(=O)(=O)NC1CC1` here?
**A.** 11.8%

**Q.** For `Nc1nnc(SCC(=O)NCC(=O)Nc2ccc(F)c(F)c2F)s1`, which “activation” value is on record?
**A.** 1.83%

**Q.** Which “activation” value does the source give for `Cc1nc2sc(C(=O)c3ccccc3)c(N)c2c2c1CCCC2` here?
**A.** 27%

**Q.** Which “activation” value does the source give for `CC1(C)Cc2ccccc2/C(=C/C(=O)c2ccccc2)N1` here?
**A.** 2.31%

**Q.** For `O=C(Nc1cccc2ccccc12)c1onc2c1CCCC2`, which “activation” value is on record?
**A.** 20.7%

**Q.** Which Potency does the source give for `COc1ccc(NC(=O)C2COc3ccccc3O2)cc1` (centres undefined) here?
**A.** 2820 nM (active)

**Q.** For `Cc1ccccc1OCCC(=O)OCC(=O)NCCc1ccc(S(N)(=O)=O)cc1`, which “activation” value is on record?
**A.** -2.56%

**Q.** For `CC(=NCc1ccco1)C1=C(O)c2ccccc2C1=O`, which “activation” value is on record?
**A.** 8.33%
